Molecular target: ERICH1
Experiment: pooled miR-30 sensor sort-seq; sequence = guide strand
Details: shRNA

Q: With TATACATTTAACTTAACAGAAT as the sequence, how does the sensor-assay potency score (higher = more potent) read?
A: -1.58

Q: Which sensor-assay potency score (higher = more potent) does the source give for TTTTTTGTTAAAGAGGAGCTGT here?
A: 0.195

Q: For TTCTTTGATTTATGCTTCCTAA, which sensor-assay potency score (higher = more potent) is on record?
A: -1.05

Q: With TTATTTTTGCTTATTGTGGTGC as the sequence, how does the sensor-assay potency score (higher = more potent) read?
A: 0.19

Q: With TTTCATTGGTAATTGTATCATC as the sequence, how does the sensor-assay potency score (higher = more potent) read?
A: -0.447

Q: For TTAACTTAACAGAATGTCCATT, which sensor-assay potency score (higher = more potent) is on record?
A: -0.597

Q: With TTATGCTTCCTAATTCTTCTTC as the sequence, how does the sensor-assay potency score (higher = more potent) read?
A: 0.311

Q: With TTCATTGCTGCTGTCCTCGGGC as the sequence, how does the sensor-assay potency score (higher = more potent) read?
A: 0.0342

Molecular target: ERMAP
Experiment: as above
Details: shRNA

Q: How did the sensor-assay potency score (higher = more potent) turn out when TTGTAGAAAGAGATGACTCCTG was run?
A: 0.279

Q: For TAGTTCTGAACAAATGACTAGA, which sensor-assay potency score (higher = more potent) is on record?
A: -0.0154

Q: How did the sensor-assay potency score (higher = more potent) turn out when TAGTAAAGAAGAGTTCACCTTG was run?
A: 0.291

Q: For TTTTGCTCTTCTTTGCTTCCAG, which sensor-assay potency score (higher = more potent) is on record?
A: 0.153

Q: Which sensor-assay potency score (higher = more potent) does the source give for TTTCTTGACAGCTTTATGGAGT here?
A: 0.273

Q: How did the sensor-assay potency score (higher = more potent) turn out when TCAGACATCGGTAAGACCCTTG was run?
A: 0.421

Q: TTTACTCAGATTTCCAACTTGG was tested. Which sensor-assay potency score (higher = more potent) did it give?
A: 0.208

Q: TCTCTCACTAGCACCGTCCTCC was tested. Which sensor-assay potency score (higher = more potent) did it give?
A: 0.0369

Q: With TTTGCTCTTCTTTGCTTCCAGA as the sequence, how does the sensor-assay potency score (higher = more potent) read?
A: -0.875

Q: With TTACACATCTTTGGTCCTCAGA as the sequence, how does the sensor-assay potency score (higher = more potent) read?
A: -0.674

Q: TATTGCAGTACAATGGTCTTGT was tested. Which sensor-assay potency score (higher = more potent) did it give?
A: 0.896

Q: Which sensor-assay potency score (higher = more potent) does the source give for TTCAACTTCAGTTCACTCCGGA here?
A: 0.912

Molecular target: ESPNL
Experiment: as above
Details: shRNA

Q: For TACATCTTCTTGAGTGTCCGTC, which sensor-assay potency score (higher = more potent) is on record?
A: 0.148

Q: For TAGCAAACACATGTTCAGCTTC, which sensor-assay potency score (higher = more potent) is on record?
A: 0.322

Q: Which sensor-assay potency score (higher = more potent) does the source give for TTTTACATCTTCTTGAGTGTCC here?
A: 0.799

Q: TGAGTCTGTGAGTACCTCCAGG was tested. Which sensor-assay potency score (higher = more potent) did it give?
A: -0.966

Q: TCGGTGAATGTGACCAGCCAGA was tested. Which sensor-assay potency score (higher = more potent) did it give?
A: -1.22

Q: Which sensor-assay potency score (higher = more potent) does the source give for TTTATTTAGCAAACACATGTTC here?
A: -0.167

Q: TCCTCTTCTTCCATCCTCCAGG was tested. Which sensor-assay potency score (higher = more potent) did it give?
A: -1.74

Q: TGCACCAAGAACTTGACGCAGT was tested. Which sensor-assay potency score (higher = more potent) did it give?
A: -1.02

Q: For TGCCACAACAGAACAGTCCCGC, which sensor-assay potency score (higher = more potent) is on record?
A: 0.291

Q: How did the sensor-assay potency score (higher = more potent) turn out when TTACATCTTCTTGAGTGTCCGT was run?
A: 0.428

Q: For TTCAGCAGCAGGGACAGGCTGC, which sensor-assay potency score (higher = more potent) is on record?
A: -0.751

Q: TTATTTAGCAAACACATGTTCA was tested. Which sensor-assay potency score (higher = more potent) did it give?
A: -0.54

Molecular target: ESR2
Experiment: as above
Details: shRNA

Q: With TACAGATGTGATAACTGGCGAT as the sequence, how does the sensor-assay potency score (higher = more potent) read?
A: -0.498

Q: Which sensor-assay potency score (higher = more potent) does the source give for TTACAGGTAAGGTGTGTTCTAG here?
A: -0.694

Q: TTCCAAGTTAGTGACATTGCTG was tested. Which sensor-assay potency score (higher = more potent) did it give?
A: -0.291

Q: AAATATAATCATTATGTCCTTG was tested. Which sensor-assay potency score (higher = more potent) did it give?
A: -0.156

Q: How did the sensor-assay potency score (higher = more potent) turn out when TTGTCGGCCAACTTGGTCAGGG was run?
A: -0.443

Q: TTTTCTGCCCTCGCATGCCTGA was tested. Which sensor-assay potency score (higher = more potent) did it give?
A: -0.946

Q: Which sensor-assay potency score (higher = more potent) does the source give for TTGAGCGCCACATCAGCCCCAT here?
A: -0.177

Q: How did the sensor-assay potency score (higher = more potent) turn out when TTGTACACTGATTTGTAGCTGG was run?
A: 0.245

Reference: the OligoGym collection
